Drawing on PubChem BioAssay (NCI), this text covers growth for eight compounds.

The panel holds about 83,000 compounds, 20% with a hit somewhere; the sample as a whole holds those more often.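 Percent growth is the endpoint: 0 to 100 indicates growth inhibition (40 means 60% inhibition), 0 means no net growth, and negative values indicate cell death.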 Values without a mark were called inactive. Active and inactive are the calls of the source. Rule for the calls: active = growth percent below 10; inactive = the rest.

Among the test systems are SK-MEL-2 melanoma; EKVX NSCLC; SN12C renal; UO-31 renal; TK-10 renal; ACHN renal; CAKI-1 renal; A498 renal; CCRF-CEM leukemia; MOLT-4 leukemia; SR leukemia; RPMI-8226 leukemia; OVCAR-8 ovarian; OVCAR-5 ovarian; OVCAR-4 ovarian; SK-OV-3 ovarian; IGROV1 ovarian; OVCAR-3 ovarian; HS 578T breast; NCI/ADR-RES ovarian.
What all share (experiment): NCI-60 one-dose screen, 48 h (100 = growth as untreated, 0 = no growth, -100 = all killed)
What all share (conditions): 10 µM unless noted

On to `COc1ccc(CNc2c3ccccc3nc3ccc(OC)cc23)cc1`, for which the growth was 40.9% in the assay on SK-MEL-2 melanoma; 24.2% in the assay with EKVX NSCLC; 20.8% in the assay with SN12C renal; 6.24% (active) with UO-31 renal; 33.6% in the assay on TK-10 renal; 10.2% in the assay with ACHN renal. Besides, the growth is 19.9% with CAKI-1 renal; -5.96% (active) in the assay with A498 renal; 19.4% in the assay with CCRF-CEM leukemia; -0.147% (active) in the assay on MOLT-4 leukemia; -15.5% (active) with SR leukemia; -47.7% (active) in the assay with RPMI-8226 leukemia. The growth was 25.4% in the assay with OVCAR-8 ovarian; 30.7% with OVCAR-5 ovarian; 18.4% in the assay on OVCAR-4 ovarian; 47.2% in the assay on SK-OV-3 ovarian; 11.2% in the assay with IGROV1 ovarian; 40.4% in the assay on OVCAR-3 ovarian. Further, the growth with HS 578T breast is 25.9%; in the assay on NCI/ADR-RES ovarian, 16.2%.

For `c1ccc2c(N=NSc3ncnc4nc[nH]c34)c3ccccc3nc2c1`, the growth is -23.6% (active) with SK-MEL-2 melanoma; 16.7% in the assay with EKVX NSCLC; 4.81% (active) in the assay on SN12C renal; 4.86% (active) in the assay with UO-31 renal; 36.4% with TK-10 renal; -27.8% (active) in the assay on ACHN renal. Besides, the growth was 19.7% in the assay with CAKI-1 renal; -8% (active) with A498 renal; -4.86% (active) in the assay on CCRF-CEM leukemia; -17.4% (active) with MOLT-4 leukemia; -28.1% (active) with SR leukemia; -1.28% (active) in the assay on RPMI-8226 leukemia. Also, the growth in the assay on OVCAR-8 ovarian was -25.7% (active); in the assay on OVCAR-5 ovarian, -9.11% (active); in the assay with OVCAR-4 ovarian, -8.92% (active); in the assay on SK-OV-3 ovarian, -14.2% (active); in the assay on IGROV1 ovarian, 6.28% (active); in the assay on OVCAR-3 ovarian, 5.13% (active). In addition, the growth was 53.6% in the assay with HS 578T breast and -33.4% (active) in the assay with NCI/ADR-RES ovarian.

For `Clc1nnc2c3ccccc3ccn12`, the growth with SK-MEL-2 melanoma is 108%; with EKVX NSCLC, 105%; in the assay on SN12C renal, 109%; in the assay on UO-31 renal it was 98.8%; in the assay on TK-10 renal, 106%; in the assay with ACHN renal, 105%. Further, the growth in the assay with CAKI-1 renal was 93%; with A498 renal, 106%; in the assay on CCRF-CEM leukemia, 92.6%; with MOLT-4 leukemia it was 104%; in the assay on SR leukemia, 106%; with RPMI-8226 leukemia it was 99.6%. Also, the growth in the assay on OVCAR-8 ovarian is 99.1%; in the assay on OVCAR-5 ovarian it was 103%; in the assay with OVCAR-4 ovarian, 111%; in the assay on SK-OV-3 ovarian, 95.1%; in the assay with IGROV1 ovarian, 113%; in the assay with OVCAR-3 ovarian, 112%. Also, the growth in the assay on HS 578T breast is 103%; with NCI/ADR-RES ovarian it was 112%.

As to `CC(C)OC1OC(OC(C)C)C(OC(C)C)OC1OC(C)C` (stereo not given), the growth is 95.1% with SK-MEL-2 melanoma; 103% with EKVX NSCLC; 94.6% in the assay on SN12C renal; 92.5% in the assay with UO-31 renal; 102% with TK-10 renal; 95.1% with ACHN renal. For the same compound, the growth was 93.9% with CAKI-1 renal; 101% in the assay with A498 renal; 93.4% in the assay with CCRF-CEM leukemia; 80.2% with MOLT-4 leukemia; 100% in the assay on SR leukemia; 94.5% in the assay on RPMI-8226 leukemia. The growth with OVCAR-8 ovarian was 94.4%; in the assay on OVCAR-5 ovarian it was 102%; in the assay with OVCAR-4 ovarian it was 88.9%; in the assay on SK-OV-3 ovarian, 113%; in the assay on IGROV1 ovarian it was 93.9%; in the assay with OVCAR-3 ovarian it was 99.5%. Further, the growth is 101% with HS 578T breast and 105% with NCI/ADR-RES ovarian.

Consider `COc1ccc(Oc2nc(Nc3ccc(N4CCOCC4)cc3)ncc2NC(=O)Nc2cccc(OC)c2)cc1`, for which the growth with SK-MEL-2 melanoma is 39.2%; with EKVX NSCLC, 84.6%; with SN12C renal it was 50.7%; in the assay on UO-31 renal it was 75.8%; with TK-10 renal, 75.9%; with ACHN renal it was 68%. The growth with CAKI-1 renal was 62.2%; in the assay with A498 renal, 66.3%; with CCRF-CEM leukemia it was 68.1%; with MOLT-4 leukemia it was 40.4%; in the assay with SR leukemia it was 74.2%; in the assay on RPMI-8226 leukemia it was 56.8%. Also, the growth was 50.3% in the assay with OVCAR-8 ovarian; 103% with OVCAR-5 ovarian; 75.8% in the assay on OVCAR-4 ovarian; 87% in the assay on SK-OV-3 ovarian; 76.2% in the assay on IGROV1 ovarian; 68.4% in the assay on OVCAR-3 ovarian. For the same compound, the growth with HS 578T breast was 60.5%; with NCI/ADR-RES ovarian it was 85.2%.

As for `CC1CCCN(CCCCOc2ccc(-c3ccc(C#N)cc3)cc2)C1` (stereo not given), the growth was 88.6% in the assay with SK-MEL-2 melanoma; 88.9% in the assay on EKVX NSCLC; 89.3% with SN12C renal; 74.5% in the assay on UO-31 renal; 80.6% in the assay on TK-10 renal; 111% with ACHN renal. Also, the growth in the assay with CAKI-1 renal is 98.7%; with A498 renal it was 82.4%; with CCRF-CEM leukemia, 59.4%; in the assay with MOLT-4 leukemia it was 83.4%; in the assay with SR leukemia, 86.8%; in the assay with RPMI-8226 leukemia, 71.1%. In addition, the growth was 82.3% in the assay on OVCAR-8 ovarian; 97.1% in the assay with OVCAR-5 ovarian; 93.8% with OVCAR-4 ovarian; 95.3% in the assay with SK-OV-3 ovarian; 107% in the assay with IGROV1 ovarian; 98.6% with OVCAR-3 ovarian. Also, the growth in the assay on HS 578T breast was 87.4%; in the assay with NCI/ADR-RES ovarian, 89.7%.

As to `NNC(=O)CSc1nc2scc(-c3ccccc3)c2c(=O)n1-c1ccccc1`, the growth was 101% with SK-MEL-2 melanoma; 103% with EKVX NSCLC; 101% with SN12C renal; 76.2% in the assay on UO-31 renal; 178% with TK-10 renal; 103% in the assay on ACHN renal. The growth was 106% in the assay with CAKI-1 renal; 87.4% in the assay on A498 renal; 106% in the assay on CCRF-CEM leukemia; 96% with MOLT-4 leukemia; 83% in the assay with SR leukemia; 109% with RPMI-8226 leukemia. In addition, the growth in the assay with OVCAR-8 ovarian is 123%; in the assay on OVCAR-5 ovarian it was 98%; with OVCAR-4 ovarian it was 92.8%; in the assay with SK-OV-3 ovarian it was 120%; in the assay on IGROV1 ovarian, 102%; in the assay on OVCAR-3 ovarian it was 99.5%. Moreover, the growth with HS 578T breast is 89.2%; in the assay with NCI/ADR-RES ovarian it was 103%.

Consider `O=C(NNC(=O)c1cccc(Cl)c1)c1ccccc1`, for which the growth with SK-MEL-2 melanoma was 100%; with EKVX NSCLC, 103%; in the assay with SN12C renal it was 106%; in the assay on UO-31 renal, 99.3%; in the assay on TK-10 renal it was 117%; in the assay with ACHN renal it was 130%. For the same compound, the growth in the assay on CAKI-1 renal is 103%; in the assay with A498 renal, 73.2%; in the assay with CCRF-CEM leukemia, 98.4%; in the assay with MOLT-4 leukemia it was 100%; with SR leukemia, 85.8%; in the assay with RPMI-8226 leukemia, 101%. Moreover, the growth in the assay with OVCAR-8 ovarian was 106%; in the assay on OVCAR-5 ovarian, 103%; in the assay with OVCAR-4 ovarian, 103%; in the assay on SK-OV-3 ovarian, 114%; in the assay on IGROV1 ovarian, 115%; in the assay on OVCAR-3 ovarian, 115%. Also, the values for the growth in the assay on HS 578T breast and in the assay with NCI/ADR-RES ovarian were 105% and 111%, respectively.
